The supplement of paper PMC8975748
Counter-ions that a name gives are not always drawn.

These molecules were tested on Saccharomyces cerevisiae BY4741 SeMeCo community (assay: z-score of subpopulation abundance vs DMSO median, subpopulation auxotrophic for H; higher = larger share of this subpopulation than in DMSO controls). Details: 10 µM; 24 h; SM minimal medium; subpopulation (auxotrophy): H.
Procedure: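 Fluorescent four-plasmid SeMeCo (self-establishing metabolically cooperating S. cerevisiae BY4741 community; plasmids pH-mRuby2, pL-mWasabi, pU-eCFP, pM-TagRFP657) was grown 24 h in minimal SM medium with each Selleck FDA-approved drug at 10 µM in 384-well plates. Cells were fixed and imaged by high-content confocal microscopy. For each auxotrophic subpopulation (and the prototroph), a z-score gives the deviation from the DMSO vehicle-control population median.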

SMILES | z-score of subpopulation abundance
CS(=O)(=O)c1ccc([C@@H](O)[C@@H](CO)NC(=O)C(Cl)Cl)cc1 [Thiamphenicol] | -0.3
CCOC(=O)OC(C)OC1=C(C(=O)Nc2ccccn2)N(C)S(=O)(=O)c2ccccc21 (stereo not given) [Ampiroxicam] | -0.19
CCCCC(F)(F)[C@@]1(O)CC[C@H]2[C@@H](CC(=O)[C@@H]2CCCCCCC(=O)O)O1 [Lubiprostone] | -0.12
OC(c1ccccc1)(c1ccccc1)C12CC[N+](CCOCc3ccccc3)(CC1)CC2 [Umeclidinium bromide] | -0.1
CC(C)C(=O)c1c(C(C)C)nn2ccccc12 [Ibudilast] | -1.02
CC1(C)S[C@@H]2[C@H](NC(=O)C(c3ccccc3)S(=O)(=O)O)C(=O)N2[C@H]1C(=O)O (stereo not given in full) [Sulbenicillin Sodium] | 1.2
CONC(=O)Nc1ccc(-c2sc3c(c2CN(C)C)c(=O)n(-c2ccc(OC)nn2)c(=O)n3Cc2c(F)cccc2F)cc1 [Relugolix] | 0.68
CC[N+](C)(C)c1cccc(O)c1 [Edrophonium chloride] | -1.41
Cc1c(-c2ccccc2)oc2c(C(=O)OCCN3CCCCC3)cccc2c1=O [Flavoxate HCl] | -0.53
CN[C@H]1C(=O)N[C@@H]2Cc3ccc(cc3)Oc3cc4cc(c3O[C@@H]3O[C@H](C(=O)O)[C@@H](O)[C@H](O)[C@H]3NC(=O)CCCCCCCCC(C)C)Oc3ccc(cc3Cl)[C@@H](O)[C@@H]3NC(=O)[C@H](NC(=O)[C@@H]4NC(=O)[C@@H](NC2=O)c2cc(cc(O)c2Cl)Oc2cc1ccc2O)c1ccc(O)c(c1)-c1c(O[C@H]2O[C@H](CO)[C@@H](O)[C@H](O)[C@@H]2O)cc(O)cc1[C@@H](C(=O)NCCCN(C)C)NC3=O [Dalbavancin] | 4.04
CN(C)C(=O)COC(=O)Cc1ccc(OC(=O)c2ccc(NC(=N)N)cc2)cc1 [Camostat Mesilate] | 0.16
Cn1c(=O)c2[nH]cnc2n(C)c1=O [Aminophylline] | -0.41
C[C@@H](O)[C@H]1C(=O)N2C(C(=O)[O-])=C(SC3Cn4cnc[n+]4C3)[C@H](C)[C@H]12 (stereo not given in full) [Biapenem] | -0.04
COc1ccc(C[C@H](N)C(=O)N[C@H]2[C@@H](O)[C@H](n3cnc4c(N(C)C)ncnc43)O[C@@H]2CO)cc1 [Puromycin 2HCl] | -0.66
CCN1CC(CCN2CCOCC2)C(c2ccccc2)(c2ccccc2)C1=O (stereo not given) [Doxapram HCl] | -0.42
NCC[C@H](O)C(=O)N[C@@H]1C[C@H](N)[C@@H](O[C@H]2O[C@H](CN)[C@@H](O)[C@H](O)[C@H]2O)[C@H](O)[C@H]1O[C@H]1O[C@H](CO)[C@@H](O)[C@H](N)[C@H]1O [Amikacin hydrate] | -0.04
CC(=O)OCC1=C(C(=O)O)N2C(=O)C(NC(=O)CSC(=NC(C)C)NC(C)C)C2SC1 (stereo not given) [Cefathiamidine] | -0.66
N#Cc1ccc(Oc2ccc3c(c2)COB3O)cc1 [Crisaborole (AN2728)] | 7.63
CC(=O)OCC[N+](C)(C)C [Acetylcholine iodide] | -0.21
CCNC(=O)[C@@H]1CCCN1C(=O)[C@H](CCCNC(=N)N)NC(=O)[C@H](CC(C)C)NC(=O)[C@@H](CC(C)C)NC(=O)[C@H](Cc1ccc(O)cc1)NC(=O)[C@H](CO)NC(=O)[C@H](Cc1c[nH]c2ccccc12)NC(=O)[C@H](Cc1c[nH]cn1)NC(=O)[C@@H]1CCC(=O)N1 [Leuprolide Acetate] | 0.67

SMILES | z-score of subpopulation abundance
COc1ccc(C(Cl)=C(c2ccc(OC)cc2)c2ccc(OC)cc2)cc1 [Chlorotrianisene] | 1.21
c1ccc(-c2ccc(C(c3ccccc3)n3ccnc3)cc2)cc1 (stereo not given) [Bifonazole] | 1.08
COCCOC(=O)C1=C(C)NC(C)=C(C(=O)OC/C=C/c2ccccc2)C1c1cccc([N+](=O)[O-])c1 (stereo not given) [Cilnidipine] | 1.28
CN1CCN(c2cc3c(cc2F)c(=O)c(C(=O)O)cn3-c2ccc(F)cc2)CC1 [Difloxacin hydrochloride] | -2.54
COc1cccc2c1C(=O)c1c(O)c3c(c(O)c1C2=O)C[C@@](O)(C(=O)CO)C[C@@H]3O[C@H]1C[C@H](N)[C@H](O[C@@H]2CCCCO2)[C@H](C)O1 [Pirarubicin] | -1.05
CS(=O)(=O)c1ccc([C@@H](O)[C@@H](CF)NC(=O)C(Cl)Cl)cc1 [Florfenicol] | -0.98
O=c1[nH]c(=O)n([C@H]2C[C@H](O)[C@@H](CO)O2)cc1/C=C/Br [Brivudine] | -2.5
Oc1c(Cl)cc(Cl)c(Cl)c1Cc1c(O)c(Cl)cc(Cl)c1Cl [Hexachlorophene] | 7.09
CC1(C)S[C@@H]2[C@H](NC(=O)[C@H](N)c3ccc(O)cc3)C(=O)N2[C@H]1C(=O)O [Amoxicillin] | 0.05
CC1(C)S[C@@H]2[C@H](NC(=O)COc3ccccc3)C(=O)N2[C@H]1C(=O)O [Penicillin V potassium salt] | -1.14
Cc1ccccc1OCC(O)CO (stereo not given) [Mephenesin] | -0.65
CN1C(C(=O)Nc2ccccn2)=C(O)c2ccccc2S1(=O)=O [Piroxicam] | -0.62
CC[C@H](C)C[C@H](C)CCCCCCCCC(=O)N[C@H]1C[C@@H](O)[C@@H](NCCN)NC(=O)[C@@H]2[C@@H](O)CCN2C(=O)[C@H]([C@H](O)CCN)NC(=O)[C@H]([C@H](O)[C@@H](O)c2ccc(O)cc2)NC(=O)[C@@H]2C[C@@H](O)CN2C(=O)[C@H]([C@@H](C)O)NC1=O [Caspofungin Acetate] | 31.6
Nc1ccc(S(N)(=O)=O)cc1 [Sulfanilamide] | -0.45
Cc1cc(-c2ccc(/N=N/c3ccc4c(S(=O)(=O)O)cc(S(=O)(=O)O)c(N)c4c3O)c(C)c2)ccc1/N=N/c1ccc2c(S(=O)(=O)O)cc(S(=O)(=O)O)c(N)c2c1O [Evans Blue] | 4.9
OCCN1CCN(CC/C=C2/c3ccccc3Sc3ccc(C(F)(F)F)cc32)CC1 [Flupenthixol dihydrochloride] | 0.73
CC1=Nc2ccc(Cl)cc2S(=O)(=O)N1 [Diazoxide] | -0.86
Nc1ccc(S(=O)(=O)Nc2ccccn2)cc1 [Sulfapyridine] | -0.9
CN(C)C[C@@H]1CCn2cc(c3ccccc32)C2=C(C(=O)NC2=O)c2cn(c3ccccc23)CCO1 | 1.52
CO[C@@]1(NC(=O)C(C(=O)O)c2ccc(O)cc2)C(=O)N2C(C(=O)O)=C(CSc3nnnn3C)CO[C@@H]21 (stereo not given in full) [Latamoxef sodium] | 0.8
